What all share (test): DAPPL (digital affinity profiling via proximity ligation, sequencing); 10 mM Tris-HCl pH 7.5, 50 mM NaCl, 1 mM DTT, 4% glycerol, room temperature, 30 min; GST-TFs on glutathione beads, 16-mer random dsDNA library, 0.1% formaldehyde crosslink after washing; high values mean tight binding
The target of one test is T1, FEV (Homo sapiens, UniProt Q99581 1-238).
T1 sequence: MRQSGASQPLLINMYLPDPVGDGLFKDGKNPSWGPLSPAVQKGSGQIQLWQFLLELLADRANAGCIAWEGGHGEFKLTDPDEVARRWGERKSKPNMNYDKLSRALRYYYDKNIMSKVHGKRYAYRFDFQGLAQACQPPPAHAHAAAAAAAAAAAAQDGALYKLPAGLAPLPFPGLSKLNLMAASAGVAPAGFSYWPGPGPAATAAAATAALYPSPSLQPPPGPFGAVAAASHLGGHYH
The conditions noted are these: protein: recombinant; tags: N-terminal GST; dsDNA, one strand shown. The method in brief:
(§1)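 Human transcription factors were made in yeast as GST fusions, captured on glutathione beads and barcoded with DNA. With a tag-only sample included, the pool was incubated with 200 nmole of a random double-stranded 16-mer DNA library in Tris/NaCl/DTT/glycerol buffer at room temperature for 30 min, then crosslinked with 0.1% formaldehyde after washing, ligated by proximity, amplified and sequenced. For binding signal, each hexamer's read frequency for a factor is divided by its frequency for the tag-only sample.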

The next test addresses ETV5 (Homo sapiens, UniProt P41161 1-510). The conditions noted are these: protein: recombinant; tags: N-terminal GST; dsDNA, one strand shown. Put shortly: as §1
In the next test the target is HSF1 (Homo sapiens, UniProt Q00613 1-529). The following applies: protein: recombinant; tags: N-terminal GST; chain copies: 3; dsDNA, one strand shown. The method in brief: as §1
HSF1, sequence (Q00613 whole entry): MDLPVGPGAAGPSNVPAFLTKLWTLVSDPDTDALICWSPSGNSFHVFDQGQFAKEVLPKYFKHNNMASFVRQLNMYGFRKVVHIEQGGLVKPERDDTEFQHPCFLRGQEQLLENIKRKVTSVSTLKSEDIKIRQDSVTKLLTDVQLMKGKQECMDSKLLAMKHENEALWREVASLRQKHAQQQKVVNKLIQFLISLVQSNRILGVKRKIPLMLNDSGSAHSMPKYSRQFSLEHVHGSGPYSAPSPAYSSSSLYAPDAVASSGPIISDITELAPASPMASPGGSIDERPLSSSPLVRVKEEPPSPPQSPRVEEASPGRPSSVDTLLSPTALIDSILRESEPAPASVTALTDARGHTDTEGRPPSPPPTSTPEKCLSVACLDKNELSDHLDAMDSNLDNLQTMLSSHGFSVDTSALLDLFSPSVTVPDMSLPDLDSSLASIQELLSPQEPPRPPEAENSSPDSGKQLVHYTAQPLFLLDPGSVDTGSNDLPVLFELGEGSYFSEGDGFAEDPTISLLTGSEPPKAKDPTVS
The target in a further test is T2, SPIC (Homo sapiens, UniProt Q8N5J4 1-248).
T2 sequence: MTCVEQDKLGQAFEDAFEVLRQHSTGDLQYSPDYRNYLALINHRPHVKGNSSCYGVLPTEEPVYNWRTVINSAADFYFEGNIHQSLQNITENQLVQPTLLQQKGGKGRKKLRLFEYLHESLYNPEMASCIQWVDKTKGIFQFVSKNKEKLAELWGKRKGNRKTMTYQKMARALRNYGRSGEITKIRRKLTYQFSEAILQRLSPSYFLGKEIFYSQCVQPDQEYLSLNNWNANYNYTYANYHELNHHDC
The following applies: protein: recombinant; tags: N-terminal GST; dsDNA, one strand shown. The method in brief: as §1

In another test the target is ELF4 (Homo sapiens, UniProt Q99607 1-663). The following applies: protein: recombinant; tags: N-terminal GST; dsDNA, one strand shown. The method in brief: as §1
ELF4, sequence (Q99607 whole entry): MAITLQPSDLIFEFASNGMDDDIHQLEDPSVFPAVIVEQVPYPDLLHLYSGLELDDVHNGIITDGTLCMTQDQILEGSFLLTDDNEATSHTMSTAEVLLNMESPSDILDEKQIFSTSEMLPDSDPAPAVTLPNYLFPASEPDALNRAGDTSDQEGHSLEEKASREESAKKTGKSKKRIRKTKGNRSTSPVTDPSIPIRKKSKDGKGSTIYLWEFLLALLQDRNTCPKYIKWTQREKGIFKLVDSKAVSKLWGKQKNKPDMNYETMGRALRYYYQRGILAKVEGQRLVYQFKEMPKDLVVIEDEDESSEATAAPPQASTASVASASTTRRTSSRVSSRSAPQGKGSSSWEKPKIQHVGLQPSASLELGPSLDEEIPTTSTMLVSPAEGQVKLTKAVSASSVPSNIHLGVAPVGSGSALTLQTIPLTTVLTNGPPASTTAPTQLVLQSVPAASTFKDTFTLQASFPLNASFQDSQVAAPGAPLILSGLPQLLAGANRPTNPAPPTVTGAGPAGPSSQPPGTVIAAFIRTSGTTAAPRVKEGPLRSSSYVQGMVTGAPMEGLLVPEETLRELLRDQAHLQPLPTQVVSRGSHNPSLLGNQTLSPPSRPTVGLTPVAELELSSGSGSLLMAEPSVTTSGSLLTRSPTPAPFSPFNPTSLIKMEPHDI
A further test concerns the target T3, ELK4 (Homo sapiens, UniProt P28324-2 1-405).
T3 sequence: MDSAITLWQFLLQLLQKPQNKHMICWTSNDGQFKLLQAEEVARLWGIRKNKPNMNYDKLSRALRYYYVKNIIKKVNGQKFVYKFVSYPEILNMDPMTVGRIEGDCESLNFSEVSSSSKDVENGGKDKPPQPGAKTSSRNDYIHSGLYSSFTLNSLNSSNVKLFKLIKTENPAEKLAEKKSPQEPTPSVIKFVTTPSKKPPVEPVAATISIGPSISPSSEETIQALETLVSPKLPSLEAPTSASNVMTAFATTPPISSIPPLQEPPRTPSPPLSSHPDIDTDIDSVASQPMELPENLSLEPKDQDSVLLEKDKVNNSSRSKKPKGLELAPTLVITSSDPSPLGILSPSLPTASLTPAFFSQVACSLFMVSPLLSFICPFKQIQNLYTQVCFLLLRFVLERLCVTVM
The following applies: protein: recombinant; tags: N-terminal GST; dsDNA, one strand shown. The method in brief: as §1

The target of another test is T4, ETV2 (Homo sapiens, UniProt O00321 1-342).
T4 sequence: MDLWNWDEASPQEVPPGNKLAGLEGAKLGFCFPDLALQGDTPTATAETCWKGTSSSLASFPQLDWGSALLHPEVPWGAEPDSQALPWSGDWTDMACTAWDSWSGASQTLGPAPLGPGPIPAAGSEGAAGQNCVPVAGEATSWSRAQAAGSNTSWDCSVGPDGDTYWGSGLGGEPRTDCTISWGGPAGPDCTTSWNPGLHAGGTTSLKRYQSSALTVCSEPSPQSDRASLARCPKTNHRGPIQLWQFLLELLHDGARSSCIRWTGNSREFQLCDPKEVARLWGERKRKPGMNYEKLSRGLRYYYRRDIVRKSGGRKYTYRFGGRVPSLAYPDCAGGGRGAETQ
The conditions noted are these: protein: recombinant; tags: N-terminal GST; dsDNA, one strand shown. The method in brief: as §1

The next test deals with T5, ELF3 (Homo sapiens, UniProt P78545 1-371).
T5 sequence: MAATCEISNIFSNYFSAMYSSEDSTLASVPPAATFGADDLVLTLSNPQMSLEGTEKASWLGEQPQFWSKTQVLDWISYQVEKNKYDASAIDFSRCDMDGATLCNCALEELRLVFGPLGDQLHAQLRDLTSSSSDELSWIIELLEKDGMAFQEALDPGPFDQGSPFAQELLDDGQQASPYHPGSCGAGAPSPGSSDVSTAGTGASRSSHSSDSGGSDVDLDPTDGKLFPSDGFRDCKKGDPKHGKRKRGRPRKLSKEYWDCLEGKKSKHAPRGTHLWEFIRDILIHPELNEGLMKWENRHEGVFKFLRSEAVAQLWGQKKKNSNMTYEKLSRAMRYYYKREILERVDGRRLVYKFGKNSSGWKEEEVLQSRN
The conditions noted are these: protein: recombinant; tags: N-terminal GST; dsDNA, one strand shown. Put shortly:
as §1

The target in the next test is CRX (Homo sapiens, UniProt O43186 1-299). The following applies: protein: recombinant; tags: N-terminal GST; dsDNA, one strand shown. Put shortly: as §1
CRX, sequence (O43186 whole entry): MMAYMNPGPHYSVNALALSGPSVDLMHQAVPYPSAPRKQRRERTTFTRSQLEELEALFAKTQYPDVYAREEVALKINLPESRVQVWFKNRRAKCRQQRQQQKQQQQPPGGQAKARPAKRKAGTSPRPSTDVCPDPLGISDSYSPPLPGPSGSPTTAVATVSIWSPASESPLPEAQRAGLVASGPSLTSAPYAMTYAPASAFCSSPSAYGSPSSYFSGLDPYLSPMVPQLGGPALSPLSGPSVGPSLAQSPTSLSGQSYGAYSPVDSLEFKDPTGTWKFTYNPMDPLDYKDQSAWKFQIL
The next test addresses ETV1 (Homo sapiens, UniProt P50549 1-477). The following applies: protein: recombinant; tags: N-terminal GST; dsDNA, one strand shown. Put shortly:
as §1

In the next test the target is T6, ERF (Homo sapiens, UniProt P50548 1-548).
T6 sequence: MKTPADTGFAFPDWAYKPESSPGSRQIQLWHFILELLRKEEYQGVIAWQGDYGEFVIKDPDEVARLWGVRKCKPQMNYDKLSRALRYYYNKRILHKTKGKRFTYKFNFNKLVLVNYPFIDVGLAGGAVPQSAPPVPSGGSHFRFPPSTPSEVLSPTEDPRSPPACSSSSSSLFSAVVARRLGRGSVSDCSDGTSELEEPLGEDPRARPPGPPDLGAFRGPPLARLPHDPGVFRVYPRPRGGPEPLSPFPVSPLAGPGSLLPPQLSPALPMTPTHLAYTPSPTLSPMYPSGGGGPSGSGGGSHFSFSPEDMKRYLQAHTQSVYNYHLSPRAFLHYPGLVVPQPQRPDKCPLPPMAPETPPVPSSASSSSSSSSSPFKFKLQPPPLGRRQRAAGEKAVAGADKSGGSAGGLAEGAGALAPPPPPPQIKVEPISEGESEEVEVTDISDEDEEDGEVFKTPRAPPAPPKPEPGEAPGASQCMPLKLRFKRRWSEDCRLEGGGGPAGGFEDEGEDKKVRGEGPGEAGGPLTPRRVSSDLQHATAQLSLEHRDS
The conditions noted are these: protein: recombinant; tags: N-terminal GST; dsDNA, one strand shown. Put shortly: as §1

A further test deals with T7, ETV3L (Homo sapiens, UniProt Q6ZN32 1-361).
T7 sequence: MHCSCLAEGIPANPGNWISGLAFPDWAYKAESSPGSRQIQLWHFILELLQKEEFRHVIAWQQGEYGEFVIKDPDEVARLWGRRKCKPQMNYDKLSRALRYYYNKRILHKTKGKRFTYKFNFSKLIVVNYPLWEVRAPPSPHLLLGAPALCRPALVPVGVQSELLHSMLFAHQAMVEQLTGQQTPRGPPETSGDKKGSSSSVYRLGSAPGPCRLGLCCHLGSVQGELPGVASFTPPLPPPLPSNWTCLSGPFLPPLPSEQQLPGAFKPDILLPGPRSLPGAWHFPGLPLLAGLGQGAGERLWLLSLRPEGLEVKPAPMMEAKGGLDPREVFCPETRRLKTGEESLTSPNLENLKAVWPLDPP
The conditions noted are these: protein: recombinant; tags: N-terminal GST; dsDNA, one strand shown. The method in brief: as §1

Another test has as its target T8, ETS2 (Homo sapiens, UniProt P15036 1-469).
T8 sequence: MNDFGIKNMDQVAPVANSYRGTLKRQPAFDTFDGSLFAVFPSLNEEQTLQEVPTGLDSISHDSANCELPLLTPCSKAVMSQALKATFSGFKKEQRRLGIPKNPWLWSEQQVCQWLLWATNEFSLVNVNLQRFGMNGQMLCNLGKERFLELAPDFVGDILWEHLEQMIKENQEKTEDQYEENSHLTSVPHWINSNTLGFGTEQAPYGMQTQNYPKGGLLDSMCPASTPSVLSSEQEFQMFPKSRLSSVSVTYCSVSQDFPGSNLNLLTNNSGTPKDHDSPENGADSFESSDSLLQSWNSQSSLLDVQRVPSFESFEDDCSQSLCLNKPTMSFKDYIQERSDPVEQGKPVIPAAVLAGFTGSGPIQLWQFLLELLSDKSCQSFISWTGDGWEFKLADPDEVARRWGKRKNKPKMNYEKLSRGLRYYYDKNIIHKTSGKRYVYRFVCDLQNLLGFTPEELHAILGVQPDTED
The following applies: protein: recombinant; tags: N-terminal GST; dsDNA, one strand shown. Put shortly: as §1

Another test deals with T9, SPDEF (Homo sapiens, UniProt O95238 1-335).
T9 sequence: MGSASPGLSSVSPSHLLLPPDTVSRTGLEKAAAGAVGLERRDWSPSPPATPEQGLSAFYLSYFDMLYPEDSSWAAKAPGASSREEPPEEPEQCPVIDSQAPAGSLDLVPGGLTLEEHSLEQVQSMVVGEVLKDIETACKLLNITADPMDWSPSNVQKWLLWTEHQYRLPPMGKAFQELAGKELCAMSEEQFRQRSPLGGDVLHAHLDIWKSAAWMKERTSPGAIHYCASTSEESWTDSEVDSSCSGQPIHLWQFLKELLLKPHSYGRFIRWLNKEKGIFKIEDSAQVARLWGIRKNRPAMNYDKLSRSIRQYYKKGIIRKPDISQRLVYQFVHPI
The conditions noted are these: protein: recombinant; tags: N-terminal GST; dsDNA, one strand shown. Put shortly: as §1

The target of the next test is T10, ETV7 (Homo sapiens, UniProt Q9Y603 1-341).
T10 sequence: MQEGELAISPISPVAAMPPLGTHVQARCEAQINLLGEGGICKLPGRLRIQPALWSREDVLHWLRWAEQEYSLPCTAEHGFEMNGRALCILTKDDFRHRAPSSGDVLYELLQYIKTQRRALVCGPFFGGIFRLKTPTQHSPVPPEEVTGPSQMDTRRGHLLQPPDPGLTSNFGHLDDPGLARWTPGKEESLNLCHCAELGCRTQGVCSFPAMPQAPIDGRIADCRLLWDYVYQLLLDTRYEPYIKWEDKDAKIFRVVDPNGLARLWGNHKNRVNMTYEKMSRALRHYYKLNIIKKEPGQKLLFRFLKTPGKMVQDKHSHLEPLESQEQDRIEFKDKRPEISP
The following applies: protein: recombinant; tags: N-terminal GST; dsDNA, one strand shown. Put shortly:
as §1

The target in a further test is T11, ELF5 (Homo sapiens, UniProt Q9UKW6-2 1-255).
T11 sequence: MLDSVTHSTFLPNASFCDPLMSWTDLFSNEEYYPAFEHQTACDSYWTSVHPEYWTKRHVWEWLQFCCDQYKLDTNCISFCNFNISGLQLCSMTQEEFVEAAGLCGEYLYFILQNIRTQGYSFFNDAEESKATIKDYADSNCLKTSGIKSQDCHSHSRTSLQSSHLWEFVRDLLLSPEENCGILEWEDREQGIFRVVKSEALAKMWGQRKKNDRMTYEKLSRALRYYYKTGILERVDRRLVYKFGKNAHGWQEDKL
The following applies: protein: recombinant; tags: N-terminal GST; dsDNA, one strand shown. The method in brief: as §1

The target of a further test is T12, ETV3 (Homo sapiens, UniProt P41162-2 1-143).
T12 sequence: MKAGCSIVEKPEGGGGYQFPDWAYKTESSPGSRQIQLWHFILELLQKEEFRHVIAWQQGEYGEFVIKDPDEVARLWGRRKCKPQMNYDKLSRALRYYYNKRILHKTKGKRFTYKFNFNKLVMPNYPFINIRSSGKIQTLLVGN
The conditions noted are these: protein: recombinant; tags: N-terminal GST; dsDNA, one strand shown. Put shortly: as §1

The next test concerns the target ETV6 (Homo sapiens, UniProt P41212 1-452). The following applies: protein: recombinant; tags: N-terminal GST; dsDNA, one strand shown. The method in brief: as §1

ETV1, sequence (P50549 whole entry): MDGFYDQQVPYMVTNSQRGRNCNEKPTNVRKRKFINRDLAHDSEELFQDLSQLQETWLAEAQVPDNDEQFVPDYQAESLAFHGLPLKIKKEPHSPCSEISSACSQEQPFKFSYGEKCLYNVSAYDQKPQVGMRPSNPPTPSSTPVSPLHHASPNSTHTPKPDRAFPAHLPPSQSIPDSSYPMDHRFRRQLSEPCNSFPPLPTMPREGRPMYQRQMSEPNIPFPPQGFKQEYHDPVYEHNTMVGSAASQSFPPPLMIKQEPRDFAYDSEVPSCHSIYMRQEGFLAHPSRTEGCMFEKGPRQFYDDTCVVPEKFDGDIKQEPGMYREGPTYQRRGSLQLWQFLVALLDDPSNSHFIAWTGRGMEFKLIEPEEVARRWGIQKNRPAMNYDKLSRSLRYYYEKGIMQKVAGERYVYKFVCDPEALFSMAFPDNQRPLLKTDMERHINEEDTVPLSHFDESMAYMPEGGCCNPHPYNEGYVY
ETV5, sequence (P41161 whole entry): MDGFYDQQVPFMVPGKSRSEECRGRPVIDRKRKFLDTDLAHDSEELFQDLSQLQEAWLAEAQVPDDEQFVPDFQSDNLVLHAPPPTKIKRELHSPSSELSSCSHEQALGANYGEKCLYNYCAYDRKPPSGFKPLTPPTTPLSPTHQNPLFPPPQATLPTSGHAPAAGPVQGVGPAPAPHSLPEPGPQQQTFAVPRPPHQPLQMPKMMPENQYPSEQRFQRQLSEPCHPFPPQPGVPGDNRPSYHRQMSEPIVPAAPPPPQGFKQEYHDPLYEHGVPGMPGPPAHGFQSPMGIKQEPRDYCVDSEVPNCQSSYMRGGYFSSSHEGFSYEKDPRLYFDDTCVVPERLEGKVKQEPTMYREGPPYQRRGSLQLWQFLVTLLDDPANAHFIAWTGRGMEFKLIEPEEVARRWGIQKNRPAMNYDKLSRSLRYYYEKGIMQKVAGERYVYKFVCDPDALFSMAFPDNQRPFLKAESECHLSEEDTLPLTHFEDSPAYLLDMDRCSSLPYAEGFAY
ETV6, sequence (P41212 whole entry): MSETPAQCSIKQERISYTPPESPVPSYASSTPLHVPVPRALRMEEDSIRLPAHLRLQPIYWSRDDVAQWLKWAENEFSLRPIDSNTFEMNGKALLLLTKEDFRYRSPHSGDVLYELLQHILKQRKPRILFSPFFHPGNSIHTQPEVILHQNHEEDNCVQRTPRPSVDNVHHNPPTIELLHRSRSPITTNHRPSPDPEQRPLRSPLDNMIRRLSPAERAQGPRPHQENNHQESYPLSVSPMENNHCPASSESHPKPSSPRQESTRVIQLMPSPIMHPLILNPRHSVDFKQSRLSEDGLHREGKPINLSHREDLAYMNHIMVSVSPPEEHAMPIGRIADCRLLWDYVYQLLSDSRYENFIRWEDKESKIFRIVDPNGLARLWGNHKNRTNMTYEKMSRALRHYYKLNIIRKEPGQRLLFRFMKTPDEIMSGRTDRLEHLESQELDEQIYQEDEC

For the sequence CAATCC, the binding signal is 1.17 fold enrichment (6-mer frequency, TF over GST control) with FEV; 1.12 fold enrichment (6-mer frequency, TF over GST control) with ETV5; 1.37 fold enrichment (6-mer frequency, TF over GST control) with HSF1; 1.11 fold enrichment (6-mer frequency, TF over GST control) with SPIC; 1.19 fold enrichment (6-mer frequency, TF over GST control) with ELF4; 1.19 fold enrichment (6-mer frequency, TF over GST control) with ELK4. In addition, the binding signal with ETV2 is 1.38 fold enrichment (6-mer frequency, TF over GST control); with ELF3, 1.3 fold enrichment (6-mer frequency, TF over GST control); in the test with CRX it was 1.6 fold enrichment (6-mer frequency, TF over GST control); with ETV1, 1.19 fold enrichment (6-mer frequency, TF over GST control); with ERF, 1.25 fold enrichment (6-mer frequency, TF over GST control); with ETV3L it was 1.2 fold enrichment (6-mer frequency, TF over GST control). Besides, the binding signal was 1.22 fold enrichment (6-mer frequency, TF over GST control) with ETS2; 1.4 fold enrichment (6-mer frequency, TF over GST control) with SPDEF; 1.16 fold enrichment (6-mer frequency, TF over GST control) in the test with ETV7; 1.21 fold enrichment (6-mer frequency, TF over GST control) with ELF5; 1.19 fold enrichment (6-mer frequency, TF over GST control) with ETV3; 1.22 fold enrichment (6-mer frequency, TF over GST control) in the test with ETV6.

The values above are taken from paper PMC7862700, “An all-to-all approach to the identification of sequence-specific readers for epigenetic DNA modifications on cytosine”.
